Records with an inconclusive call do not appear. Calls of active or inactive are those of the source. Calls come from the whole dose curve; as a rule, active = well fitted curve in the direction sought with a large enough effect; inconclusive = small, poorly fitted or top-dose-only effect, or another doubt; inactive = no such curve, though single readings can be large; an effect the other way counts as inactive or inconclusive.
How the values were obtained:
[1] = target: ATP-dependent 6-phosphofructokinase (Trypanosoma brucei brucei) (UniProt O15648); assay: qHTS Assay to Find Inhibitors of T. brucei phosphofructokinase: hit validation (AID 492961);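 note: luminescence reports ADP formed as PFK phosphorylates fructose-6-phosphate with ATP; % is set by controls: 0 for no effect and ±100 for the full control effect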
Summary of the method: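 In this biochemical qHTS validation, titrated compounds were tested against 1.25 nM PFK with 0.1 mM ATP and 0.5 mM F6P. Percent activity came from controls lacking or containing enzyme.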

[2] = qHTS profiling for inhibitors of Plasmodium falciparum proliferation (AID 504749);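 note: 0% = DMSO vehicle and full inhibition = artemisinin control; nearly all actives have a fitted effect of over 60% in size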; details: P. falciparum in erythrocytes, SYBR Green DNA, 72 h, at 28.7 µM (top of the series)
Summary of the method: (§1)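 Infected RBCs, 0.3% parasitemia/2.5% Hct final; cpd 72 h, 37 C, 5% CO2; lysis buffer with saponin/triton/SYBR Green I, o/n RT dark; FI 485/535; norm. to artemisinin (0.29 uM) and DMSO.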

3D7 = assay: as above; details: P. falciparum in erythrocytes, SYBR Green DNA, 72 h; series mostly up to 28.7 µM
Summary of the method: as §1

ATS189 = assay: as above; details: P. falciparum in erythrocytes, SYBR Green DNA, 72 h; series mostly up to 28.7 µM
Summary of the method: as §1

CP185 = assay: as above; details: P. falciparum in erythrocytes, SYBR Green DNA, 72 h; series mostly up to 28.7 µM
Summary of the method: as §1

CP191 = assay: as above; details: P. falciparum in erythrocytes, SYBR Green DNA, 72 h; series mostly up to 28.7 µM
Summary of the method: as §1

CP192 = assay: as above; details: P. falciparum in erythrocytes, SYBR Green DNA, 72 h; series mostly up to 28.7 µM
Summary of the method: as §1

CP194 = assay: as above; details: P. falciparum in erythrocytes, SYBR Green DNA, 72 h; series mostly up to 28.7 µM
Summary of the method: as §1

CP211 = assay: as above; details: P. falciparum in erythrocytes, SYBR Green DNA, 72 h; series mostly up to 28.7 µM
Summary of the method: as §1

CP217 = assay: as above; details: P. falciparum in erythrocytes, SYBR Green DNA, 72 h; series mostly up to 28.7 µM
Summary of the method: as §1

CP238 = assay: as above; details: P. falciparum in erythrocytes, SYBR Green DNA, 72 h; series mostly up to 28.7 µM
Summary of the method: as §1

CP252 = assay: as above; details: P. falciparum in erythrocytes, SYBR Green DNA, 72 h; series mostly up to 28.7 µM
Summary of the method: as §1

CP262 = assay: as above; details: P. falciparum in erythrocytes, SYBR Green DNA, 72 h; series mostly up to 28.7 µM
Summary of the method: as §1

CP265 = assay: as above; details: P. falciparum in erythrocytes, SYBR Green DNA, 72 h; series mostly up to 28.7 µM
Summary of the method: as §1

CP269 = assay: as above; details: P. falciparum in erythrocytes, SYBR Green DNA, 72 h; series mostly up to 28.7 µM
Summary of the method: as §1

CP286 = assay: as above; details: P. falciparum in erythrocytes, SYBR Green DNA, 72 h; series mostly up to 28.7 µM
Summary of the method: as §1

CP329 = assay: as above; details: P. falciparum in erythrocytes, SYBR Green DNA, 72 h; series mostly up to 28.7 µM
Summary of the method: as §1

Dd2 = assay: as above; details: P. falciparum in erythrocytes, SYBR Green DNA, 72 h; series mostly up to 28.7 µM
Summary of the method: as §1

ECU = assay: as above; details: P. falciparum in erythrocytes, SYBR Green DNA, 72 h; series mostly up to 28.7 µM
Summary of the method: as §1

FAB9 = assay: as above; details: P. falciparum in erythrocytes, SYBR Green DNA, 72 h; series mostly up to 28.7 µM
Summary of the method: as §1

Sequence of ATP-dependent 6-phosphofructokinase (Trypanosoma brucei brucei) (O15648 whole entry, looked up): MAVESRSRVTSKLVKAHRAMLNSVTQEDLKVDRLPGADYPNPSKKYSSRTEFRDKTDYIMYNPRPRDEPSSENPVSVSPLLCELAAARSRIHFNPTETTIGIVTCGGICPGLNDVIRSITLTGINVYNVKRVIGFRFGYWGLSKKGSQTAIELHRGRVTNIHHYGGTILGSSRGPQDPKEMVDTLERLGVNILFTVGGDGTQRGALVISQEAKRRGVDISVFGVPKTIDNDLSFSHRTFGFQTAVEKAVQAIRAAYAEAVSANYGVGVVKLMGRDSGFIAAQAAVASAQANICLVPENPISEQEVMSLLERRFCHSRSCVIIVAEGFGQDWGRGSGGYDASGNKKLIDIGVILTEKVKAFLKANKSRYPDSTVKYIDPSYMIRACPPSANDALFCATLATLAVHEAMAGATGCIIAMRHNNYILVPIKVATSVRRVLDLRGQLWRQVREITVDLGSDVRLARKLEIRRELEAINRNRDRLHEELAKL

CCCC(=O)Nc1c(I)cc(I)c(C[C@H](CC)C(=O)O)c1I
inactive: Potency [1] | activity, negative = inhibition ([2]; parasite line A) 2.81% | activity, negative = inhibition ([2]; parasite line B) -1.24% | Potency (3D7) | Potency (ATS189) | Potency (CP185) | Potency (CP191) | Potency (CP192) | Potency (CP194) | Potency (CP211) | Potency (CP217) | Potency (CP238) | Potency (CP252) | Potency (CP262) | Potency (CP265) | Potency (CP269) | Potency (CP286) | Potency (CP329) | Potency (Dd2) | Potency (ECU) | Potency (FAB9)

NC(CSSCC(N)C(=O)O)C(=O)O (centres undefined)
inactive: Potency [1] | activity, negative = inhibition ([2]; parasite line A) 5.04% | activity, negative = inhibition ([2]; parasite line B) 19% | Potency (3D7) | Potency (ATS189) | Potency (CP185) | Potency (CP191) | Potency (CP194) | Potency (CP211) | Potency (CP217) | Potency (CP238) | Potency (CP252) | Potency (CP262) | Potency (CP265) | Potency (CP269) | Potency (CP286) | Potency (CP329) | Potency (Dd2) | Potency (ECU) | Potency (FAB9)

NCCCCC(N)C(=O)O (centres undefined)
inactive: Potency [1] | activity, negative = inhibition ([2]; parasite line A) -7.93% | activity, negative = inhibition ([2]; parasite line B) 13.6% | Potency (3D7) | Potency (ATS189) | Potency (CP185) | Potency (CP191) | Potency (CP192) | Potency (CP194) | Potency (CP211) | Potency (CP217) | Potency (CP238) | Potency (CP252) | Potency (CP262) | Potency (CP265) | Potency (CP269) | Potency (CP286) | Potency (CP329) | Potency (Dd2) | Potency (ECU) | Potency (FAB9)

C[C@@H](O)[C@@H]1C(=O)N2C(C(=O)O)=C([C@H]3CCCO3)S[C@H]12
inactive: Potency [1] | activity, negative = inhibition ([2]; parasite line A) -3.21% | activity, negative = inhibition ([2]; parasite line B) 2.27% | Potency (3D7) | Potency (ATS189) | Potency (CP185) | Potency (CP191) | Potency (CP192) | Potency (CP194) | Potency (CP211) | Potency (CP217) | Potency (CP238) | Potency (CP252) | Potency (CP262) | Potency (CP265) | Potency (CP269) | Potency (CP286) | Potency (CP329) | Potency (Dd2) | Potency (ECU) | Potency (FAB9)

NC(=O)c1ncn(C2OC(CO)C(O)C2O)c1N (centres undefined)
inactive: Potency [1] | activity, negative = inhibition ([2]; parasite line A) 3.47% | activity, negative = inhibition ([2]; parasite line B) 6.51% | Potency (3D7) | Potency (ATS189) | Potency (CP185) | Potency (CP191) | Potency (CP192) | Potency (CP194) | Potency (CP211) | Potency (CP217) | Potency (CP238) | Potency (CP252) | Potency (CP262) | Potency (CP265) | Potency (CP269) | Potency (CP286) | Potency (CP329) | Potency (Dd2) | Potency (ECU) | Potency (FAB9)
